# A number with no mark means an inactive call. Inconclusive results are not listed. Activity calls are given as the source filed them. Unless noted, calls come from the whole dose curve; as a rule, active = well fitted curve in either direction with a large enough effect (not every such curve was filed as active); inconclusive = small, poorly fitted or top-dose-only effect, or another doubt; inactive = flat fitted curve, though single readings scatter.
# Columns and labels:
# [1] = target: Lysosomal acid glucosylceramidase (Homo sapiens) (UniProt P04062); experiment: Glucocerebrosidase-p2 (AID 348; in the data active = potency below about 10 µM; note: potency is the fitted concentration of half-maximal effect); details: purified GBA, blue fluorogenic substrate, 40 min
# Lysosomal acid glucosylceramidase (Homo sapiens), sequence (P04062 whole entry, looked up): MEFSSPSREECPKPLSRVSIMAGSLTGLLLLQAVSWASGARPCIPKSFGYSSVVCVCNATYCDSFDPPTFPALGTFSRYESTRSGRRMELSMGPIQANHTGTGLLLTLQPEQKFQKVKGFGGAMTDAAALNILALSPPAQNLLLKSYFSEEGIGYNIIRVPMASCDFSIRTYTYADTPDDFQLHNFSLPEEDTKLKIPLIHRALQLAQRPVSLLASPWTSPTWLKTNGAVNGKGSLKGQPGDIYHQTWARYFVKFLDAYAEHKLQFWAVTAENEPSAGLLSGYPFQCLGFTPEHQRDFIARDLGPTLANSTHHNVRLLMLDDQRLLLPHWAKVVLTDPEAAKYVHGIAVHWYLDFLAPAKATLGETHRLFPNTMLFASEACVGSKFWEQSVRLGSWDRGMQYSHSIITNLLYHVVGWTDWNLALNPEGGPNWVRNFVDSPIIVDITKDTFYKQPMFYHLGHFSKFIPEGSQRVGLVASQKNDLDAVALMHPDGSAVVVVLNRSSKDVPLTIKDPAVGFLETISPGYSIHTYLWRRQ
# Procedure, shortened: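 Normal human glucocerebrosidase (0.2 nM) with blue fluorogenic substrate (80 uM final) in citrate/phosphate pH 5.9 with 10mM sodium taurocholate, 0.01% tween-20; 40 min RT, NaOH/glycine stop; fluorescence Ex 365/Em 440; AC50 from a titration from 0.6 nM upwards.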
# [2] = AP1 Signaling Pathway (AID 357); details: ME-180 AP-1-bla reporter, EGF-induced, beta-lactamase ratio, 5 h; at 7.69 µM (top of the series) unless noted;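 note: ME-180 reporter cells stimulated with EGF at its EC50 level; % is set by controls: 0 for no effect and ±100 for the full control effect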
# Procedure, shortened: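 Modulation of EGF-driven AP-1 transcription was assessed with a beta-lactamase reporter in ME-180 cells. Compound and EC50 EGF were co-incubated 5 hours at 37 °C before 2.5-hour CCF4 loading at room temperature and dual-emission reading.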
# [3] = NFAT Signaling Pathway (AID 444); details: Jurkat NFAT-bla M1, carbachol, beta-lactamase ratio, 5 h; at 7.69 µM (top of the series) unless noted;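 note: carbachol stimulus at about its EC50 of 1 µM final; % is set by controls: 0 for no effect and ±100 for the full control effect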
# Procedure, shortened: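 Jurkat cells carrying an NFAT-driven β-lactamase reporter and co-transfected muscarinic M1 receptor were treated with compound plus carbachol (1 uM final, an EC50 level) for 5 h at 37 °C. CCF4 loading followed for 1 h at RT; 460/530 nm ratio gave %activity.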
# [4] = target: Glucocorticoid receptor (Homo sapiens) (UniProt P04150); experiment: GR-GFP Redistribution (AID 450;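 active = compounds whose dose series gives a full or clear partial fitted curve of increased nuclear translocation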; note: potency is the fitted concentration of half-maximal effect); details: U2OS GR-GFP nuclear translocation, laser cytometry, 2 h
# Glucocorticoid receptor (Homo sapiens), sequence (P04150 whole entry, looked up, the tested form may be a part): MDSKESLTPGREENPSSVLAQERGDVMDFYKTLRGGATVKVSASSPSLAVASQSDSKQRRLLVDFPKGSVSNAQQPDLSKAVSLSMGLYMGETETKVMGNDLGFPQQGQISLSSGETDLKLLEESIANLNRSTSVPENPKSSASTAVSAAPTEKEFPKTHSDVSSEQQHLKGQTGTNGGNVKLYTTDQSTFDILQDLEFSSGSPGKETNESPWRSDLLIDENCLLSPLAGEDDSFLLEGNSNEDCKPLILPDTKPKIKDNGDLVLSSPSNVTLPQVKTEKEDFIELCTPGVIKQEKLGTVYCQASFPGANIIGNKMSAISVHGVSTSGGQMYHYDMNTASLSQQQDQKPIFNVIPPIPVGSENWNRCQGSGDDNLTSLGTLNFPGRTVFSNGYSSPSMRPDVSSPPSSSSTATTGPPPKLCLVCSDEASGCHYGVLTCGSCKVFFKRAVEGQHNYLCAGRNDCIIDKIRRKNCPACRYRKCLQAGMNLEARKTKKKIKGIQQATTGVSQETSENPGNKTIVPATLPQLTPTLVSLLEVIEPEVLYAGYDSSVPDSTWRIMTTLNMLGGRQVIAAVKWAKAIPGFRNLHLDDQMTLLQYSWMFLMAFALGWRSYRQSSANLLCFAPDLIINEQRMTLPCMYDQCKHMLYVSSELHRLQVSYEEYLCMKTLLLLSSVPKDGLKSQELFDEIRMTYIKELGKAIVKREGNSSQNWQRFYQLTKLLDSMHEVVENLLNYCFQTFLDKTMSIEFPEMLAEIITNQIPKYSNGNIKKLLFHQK
# [5] = target: Glucocorticoid receptor (Homo sapiens) (UniProt P04150); experiment: GR-EFC Redistribution (AID 451; calls by dose curve; note: potency is the fitted concentration of half-maximal effect); details: CHO-K1 GR-EFC translocation, beta-gal luminescence, 2 h
# Procedure, shortened: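 CHO-K1 cells stably expressing nuclear-localized β-gal enzyme acceptor and GR fused C-terminally to the enzyme donor fragment; ligand-driven nuclear translocation restores β-gal by complementation. Compounds titrated up to 46 uM final, 2 h at 37 °C; luminescence read.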
# [6] = target: Mitogen-activated protein kinase 10 (Mus musculus) (UniProt Q61831); experiment: JNK3 AlphaScreen Assay (AID 530); details: JNK3 lysate, c-Jun phosphorylation; series mostly up to 11.4 µM;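 note: kinase came from lysate of stimulated human HepG2 cells; signal reports phosphorylation of biotinylated GST-cJun 1-79 at Ser73 with 10 µM ATP; % is set by controls: 0 for no effect and ±100 for the full control effect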
# Procedure, shortened: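 Biotinylated GST-cJun(1-79) served as substrate for JNK3 in HepG2 lysates stimulated with IL-1beta and TNF-alpha. ATP was 10 uM final, pH 7.6. Ser73 phosphorylation was quantified by AlphaScreen (680 nm excitation).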
# [7] = target: 3',5'-cyclic-AMP phosphodiesterase 4B (Homo sapiens) (UniProt Q07343); experiment: qHTS Assay for Inhibitors of PDE-IV (AID 607; active = well fitted activation curve with a large enough effect in the main read-out, with a control signal flat, not every such curve was filed as active; note: % of control where 0% means no effect); details: HEK293 ACTOne CNG channel cells, membrane potential fluorescence; series mostly up to 22.9 µM
# 3',5'-cyclic-AMP phosphodiesterase 4B (Homo sapiens), sequence (Q07343 whole entry, looked up): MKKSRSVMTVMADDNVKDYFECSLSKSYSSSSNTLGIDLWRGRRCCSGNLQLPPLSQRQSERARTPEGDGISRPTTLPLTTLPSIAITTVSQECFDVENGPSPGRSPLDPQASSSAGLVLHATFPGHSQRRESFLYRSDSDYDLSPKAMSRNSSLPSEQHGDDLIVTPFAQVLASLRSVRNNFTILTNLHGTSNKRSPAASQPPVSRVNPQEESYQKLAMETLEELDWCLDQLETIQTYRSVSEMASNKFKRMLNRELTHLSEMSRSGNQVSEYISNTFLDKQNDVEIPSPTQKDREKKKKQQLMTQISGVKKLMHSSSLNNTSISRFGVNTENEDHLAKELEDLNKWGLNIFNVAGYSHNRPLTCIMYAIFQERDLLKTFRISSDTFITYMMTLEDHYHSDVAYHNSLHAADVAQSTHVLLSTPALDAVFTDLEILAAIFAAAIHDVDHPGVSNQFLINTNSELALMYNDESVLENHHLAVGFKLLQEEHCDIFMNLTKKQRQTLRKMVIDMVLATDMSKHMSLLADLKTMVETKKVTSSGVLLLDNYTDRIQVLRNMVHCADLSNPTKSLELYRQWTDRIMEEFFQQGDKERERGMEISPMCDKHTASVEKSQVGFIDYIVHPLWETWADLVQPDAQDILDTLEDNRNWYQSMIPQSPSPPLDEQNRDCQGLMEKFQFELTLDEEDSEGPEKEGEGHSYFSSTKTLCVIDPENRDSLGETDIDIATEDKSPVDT
# Procedure, shortened: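 Cell-based read-out of cAMP via a modified cyclic nucleotide-gated channel and membrane potential dye (535/590 nm) in HEK293 cells expressing PDE4 endogenously. Compounds tested up to 22.9 uM final; 100 uM RO 20-1724 reference.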
# [8] = Stat Signaling Pathway (AID 446); details: ME-180 SIE beta-lactamase reporter, IL-6 stimulated, 5 h; at 7.69 µM (top of the series) unless noted;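 note: ME-180 cervical cancer cells given 40 pM IL-6 alongside compound; SIE-controlled beta-lactamase reporter measured as 460/530 nm FRET emission ratio; % is set by controls: 0 for no effect and ±100 for the full control effect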
# Procedure, shortened: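 FRET read-out (405 nm excitation, 460/530 nm emission) of a beta-lactamase reporter under a STAT-inducible element in ME-180 cervical carcinoma cells. Cells with compound receive 40 pM IL-6 for 5 h. Values are normalised to AC90 stimulation and AC90 JAK-inhibitor controls.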
# [9] = Confirmation and Secondary Assay for Modulators of Hemoglobin Beta Chain Splicing at IVS2 654 locus (AID 910; active = well fitted curve in the direction sought with a large enough effect; an effect the other way counts as inactive or inconclusive;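 note: per-well total GFP intensity by laser scanning cytometry after 2-day treatment; % of control where 0% means no effect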); details: HeLa EGFP-654 splicing reporter, GFP fluorescence, 48 h; series mostly up to 38.3 µM
# Procedure, shortened: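 HeLa cells stably carrying EGFP interrupted by mutant beta-globin IVS2-654 intron (CMV-driven) were treated with compound for 2 days at 37C; corrected splicing was scored as total peak GFP intensity per well (488 nm excitation, 500-520 nm emission).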
# [10] = target: Ubiquitin carboxyl-terminal hydrolase 1 (Homo sapiens) (UniProt O94782); experiment: Inhibitors of USP1/UAF1: Pilot qHTS (AID 504865; active = well fitted curve in the direction sought with a large enough effect; an effect the other way counts as inactive or inconclusive; note: potency is the fitted concentration of half-maximal effect; nearly all actives have a fitted effect of over 35% in size); details: purified USP1/UAF1, Ub-rhodamine cleavage fluorescence; series mostly up to 114 µM
# Ubiquitin carboxyl-terminal hydrolase 1 (Homo sapiens), sequence (O94782 whole entry, looked up): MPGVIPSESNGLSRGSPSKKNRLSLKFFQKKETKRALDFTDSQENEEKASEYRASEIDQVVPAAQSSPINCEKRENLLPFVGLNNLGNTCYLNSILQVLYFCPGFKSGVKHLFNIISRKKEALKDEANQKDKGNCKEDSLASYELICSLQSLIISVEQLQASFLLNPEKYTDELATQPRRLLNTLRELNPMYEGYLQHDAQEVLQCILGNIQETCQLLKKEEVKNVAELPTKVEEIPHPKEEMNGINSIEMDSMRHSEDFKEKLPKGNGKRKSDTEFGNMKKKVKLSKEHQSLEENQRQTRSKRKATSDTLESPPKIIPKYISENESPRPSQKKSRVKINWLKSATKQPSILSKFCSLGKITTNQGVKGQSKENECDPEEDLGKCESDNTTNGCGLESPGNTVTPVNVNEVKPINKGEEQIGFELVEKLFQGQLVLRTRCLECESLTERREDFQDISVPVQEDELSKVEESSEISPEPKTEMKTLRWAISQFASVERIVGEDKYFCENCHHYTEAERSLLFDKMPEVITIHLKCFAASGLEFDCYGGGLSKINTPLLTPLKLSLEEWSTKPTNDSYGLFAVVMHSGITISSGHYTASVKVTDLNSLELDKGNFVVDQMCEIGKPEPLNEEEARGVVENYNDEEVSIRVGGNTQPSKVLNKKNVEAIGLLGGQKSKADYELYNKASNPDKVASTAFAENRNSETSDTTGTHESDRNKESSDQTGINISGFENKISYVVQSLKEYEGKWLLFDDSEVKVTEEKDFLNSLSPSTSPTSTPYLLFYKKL
# Procedure, shortened: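 Enzyme-free wells gave the negative control, while test wells held 1nM USP1/UAF1 preincubated with compound for 15 min at room temperature. Ub-Rho at 150nM final started the reaction, and fluorescence at 480/540 nm was recorded kinetically.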
# [11] = target: Cytochrome P450 2C19 (Homo sapiens) (UniProt P33261); experiment: qHTS Assay for Inhibitors and Substrates of Cytochrome P450 2C19 (AID 899; active = well fitted curve in the direction sought with a large enough effect; an effect the other way counts as inactive or inconclusive; note: potency is the fitted concentration of half-maximal effect; nearly all actives have a fitted effect of over 60% in size); details: recombinant CYP2C19, luciferin-H EGE luminescence; series mostly up to 11.4 µM
# Cytochrome P450 2C19 (Homo sapiens), sequence (P33261 whole entry, looked up): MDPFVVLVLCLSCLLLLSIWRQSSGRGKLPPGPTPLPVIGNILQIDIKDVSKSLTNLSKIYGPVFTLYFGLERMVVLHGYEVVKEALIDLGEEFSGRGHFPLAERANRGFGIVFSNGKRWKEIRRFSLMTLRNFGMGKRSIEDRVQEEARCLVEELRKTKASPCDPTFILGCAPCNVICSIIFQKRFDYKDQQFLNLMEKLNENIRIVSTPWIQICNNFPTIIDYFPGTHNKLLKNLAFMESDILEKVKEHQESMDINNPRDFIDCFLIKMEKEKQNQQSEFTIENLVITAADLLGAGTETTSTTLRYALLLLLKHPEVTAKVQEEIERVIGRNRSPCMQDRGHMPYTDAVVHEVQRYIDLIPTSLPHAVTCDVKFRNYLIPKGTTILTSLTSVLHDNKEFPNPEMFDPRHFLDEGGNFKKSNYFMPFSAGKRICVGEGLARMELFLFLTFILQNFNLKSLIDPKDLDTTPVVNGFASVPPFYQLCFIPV
# Procedure, shortened: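 Human CYP2C19 (5nM) with Luciferin-H EGE at 10uM (its KM) in 50mM KPO4 was preincubated with compound for 10 min at 37C. NADPH regeneration started a 60 min 37C reaction. Luciferin was read by luminescence, normalized to 57uM ketoconazole.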
# [12] = qHTS Assay for Identification of Small Molecule Agonists for Hypoxia Response Element Signaling Pathway (AID 914; active = well fitted activation curve with a large enough effect in the signal ratio, with a control signal flat, not every such curve was filed as active; the % refers to the signal ratio; note: % of control where 0% means no effect); details: ME-180 (cervical carcinoma) HRE-bla reporter, beta-lactamase ratio, CoCl2, 17 h; activation: hits give high values
# Procedure, shortened: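 Reporter activity (beta-lactamase, CCF4 460nm/530nm ratio) in HRE-bla ME-180 cells is recorded after 17 h compound exposure with EC50 CoCl2 at 37 degrees Celsius. AC50 values come from titration data.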
# [13] = target: Cytochrome P450 2C9 (Homo sapiens) (UniProt P11712); experiment: qHTS Assay for Inhibitors and Substrates of Cytochrome P450 2C9 (AID 883; active = well fitted curve in the direction sought with a large enough effect; an effect the other way counts as inactive or inconclusive; note: potency is the fitted concentration of half-maximal effect; nearly all actives have a fitted effect of over 60% in size); details: recombinant CYP2C9, luciferin-H luminescence, 60 min; series mostly up to 11.4 µM
# Cytochrome P450 2C9 (Homo sapiens), sequence (P11712 whole entry, looked up): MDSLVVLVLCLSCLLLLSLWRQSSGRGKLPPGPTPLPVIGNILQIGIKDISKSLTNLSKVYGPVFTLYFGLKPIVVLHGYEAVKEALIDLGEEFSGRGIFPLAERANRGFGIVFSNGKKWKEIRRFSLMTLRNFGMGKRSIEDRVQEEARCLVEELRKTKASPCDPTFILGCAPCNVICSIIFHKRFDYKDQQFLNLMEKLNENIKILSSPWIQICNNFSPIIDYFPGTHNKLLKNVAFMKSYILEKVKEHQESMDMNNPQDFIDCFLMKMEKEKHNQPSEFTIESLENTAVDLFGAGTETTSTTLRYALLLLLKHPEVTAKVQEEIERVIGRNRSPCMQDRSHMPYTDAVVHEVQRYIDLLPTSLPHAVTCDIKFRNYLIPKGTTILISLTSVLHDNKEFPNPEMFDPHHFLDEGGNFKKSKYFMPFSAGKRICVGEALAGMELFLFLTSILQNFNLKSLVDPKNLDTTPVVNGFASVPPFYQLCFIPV
# Procedure, shortened: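 Human CYP2C9 (10nM) hydroxylated Luciferin-H (100uM, at its KM) to luciferin in 25mM KPO4. Compound was preincubated 10 min at 37C, then NADPH regeneration started a 60 min reaction at 37C. Luminescence was read after detection reagent, normalized to 57uM sulphaphenazole.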
# [14] = target: Cytochrome P450 3A4 (Homo sapiens) (UniProt P08684); experiment: qHTS Assay for Inhibitors and Substrates of Cytochrome P450 3A4 (AID 884; active = well fitted curve in the direction sought with a large enough effect; an effect the other way counts as inactive or inconclusive; note: potency is the fitted concentration of half-maximal effect; nearly all actives have a fitted effect of over 50% in size); details: recombinant CYP3A4, Luciferin-PPXE luminescence; series mostly up to 57.1 µM
# Cytochrome P450 3A4 (Homo sapiens), sequence (P08684 whole entry, looked up): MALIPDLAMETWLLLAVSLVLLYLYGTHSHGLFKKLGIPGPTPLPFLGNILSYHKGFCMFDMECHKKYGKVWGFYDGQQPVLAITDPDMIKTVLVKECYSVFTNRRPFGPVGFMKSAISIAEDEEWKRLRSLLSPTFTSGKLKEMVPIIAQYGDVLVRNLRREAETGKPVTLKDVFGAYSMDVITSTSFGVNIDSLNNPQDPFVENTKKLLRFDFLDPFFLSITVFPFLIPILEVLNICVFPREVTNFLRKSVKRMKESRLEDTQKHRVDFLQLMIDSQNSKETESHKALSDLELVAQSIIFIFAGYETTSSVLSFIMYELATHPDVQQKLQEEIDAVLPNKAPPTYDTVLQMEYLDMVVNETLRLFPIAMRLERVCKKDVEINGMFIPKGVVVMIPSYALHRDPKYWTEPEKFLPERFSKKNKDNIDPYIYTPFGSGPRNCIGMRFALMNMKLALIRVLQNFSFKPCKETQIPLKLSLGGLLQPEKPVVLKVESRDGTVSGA
# Procedure, shortened: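 Luminescent readout of luciferin produced by CYP3A4 (20 nM) dealkylation of Luciferin-PPXE, 25 uM (its KM). NADPH-driven reaction ran 60 min at RT after 10 min compound preincubation; data scaled to 57 uM ketoconazole as 100% inhibition.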
# [15] = target: Cytochrome P450 3A4 (Homo sapiens) (UniProt P08684); experiment: qHTS Assay for Activators of Cytochrome P450 3A4 (AID 885; active = well fitted curve in the direction sought with a large enough effect; an effect the other way counts as inactive or inconclusive; note: nearly all actives have a fitted effect of over 65% in size); details: recombinant CYP3A4, Luciferin-PPXE luminescence, 60 min; series mostly up to 11.4 µM
# Procedure, shortened: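 Luminescent readout of luciferin formed from 25 uM Luciferin-PPXE (KM level) by 20 nM CYP3A4 in 200 mM KPO4, with 60 min NADPH-driven reaction at room temperature after 10 min compound exposure. Ketoconazole (57 uM) defined 100% inhibition.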
# [16] = target: Cytochrome P450 2D6 (Homo sapiens) (UniProt P10635); experiment: qHTS Assay for Inhibitors and Substrates of Cytochrome P450 2D6 (AID 891; active = well fitted curve in the direction sought with a large enough effect; an effect the other way counts as inactive or inconclusive; note: potency is the fitted concentration of half-maximal effect; nearly all actives have a fitted effect of over 60% in size); details: recombinant CYP2D6, luciferin-ME EGE luminescence; series mostly up to 11.4 µM
# Cytochrome P450 2D6 (Homo sapiens), sequence (P10635 whole entry, looked up): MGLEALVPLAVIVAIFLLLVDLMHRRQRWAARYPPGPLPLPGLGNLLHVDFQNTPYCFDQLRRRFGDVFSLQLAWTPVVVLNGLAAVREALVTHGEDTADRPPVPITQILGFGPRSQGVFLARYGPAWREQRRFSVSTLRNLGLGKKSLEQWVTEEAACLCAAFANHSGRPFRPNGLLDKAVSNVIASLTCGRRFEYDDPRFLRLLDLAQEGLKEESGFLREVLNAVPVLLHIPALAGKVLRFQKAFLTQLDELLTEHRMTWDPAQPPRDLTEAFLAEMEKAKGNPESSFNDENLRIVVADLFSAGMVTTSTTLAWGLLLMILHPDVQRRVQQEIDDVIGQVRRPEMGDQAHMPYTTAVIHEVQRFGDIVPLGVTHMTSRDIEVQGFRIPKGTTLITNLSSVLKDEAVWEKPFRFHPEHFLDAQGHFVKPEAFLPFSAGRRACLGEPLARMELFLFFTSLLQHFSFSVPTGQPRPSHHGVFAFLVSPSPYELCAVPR
# Procedure, shortened: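 Luminescent read-out of luciferin formed by 5 nM human CYP2D6 demethylating 30 uM Luciferin-ME EGE (Km level) over 60 min at room temperature after NADPH regeneration addition. Data normalized to full inhibition by 1.43 uM quinidine.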
structure (smiles),measurement,setting,value
NC(=O)SCC(=O)Nc1ccc2ncccc2c1,Potency,[1],> 11.4 µM
same,"activity change, negative = inhibition",[2],1.01%
same,"activity change, negative = inhibition",[3],12.1%
same,Potency,[4],> 46 µM
same,Potency,[5],> 9.22 µM
same,Potency,[6],inactive
same,Potency,[7],inactive
CC(CCc1nc2ccccc2s1)(c1ccc(O)cc1)c1ccc(O)cc1,Potency,[1],> 11.4 µM
same,"activity change, negative = inhibition",[2],7.74%
same,"activity change, negative = inhibition",[3],1.62%
same,Potency,[4],> 46 µM
same,Potency,[5],> 9.22 µM
same,Potency,[6],inactive
same,Potency,[7],inactive
COc1ccc(CNc2nc(-c3ccccc3OC)nc3ccccc23)c(OC)c1,Potency,[1],> 11.4 µM
same,"activity change, negative = inhibition",[2],-13.6%
same,"activity, negative = inhibition",[8],16.1%
same,Potency,[4],> 46 µM
same,Potency,[5],> 46 µM
same,Potency,[6],inactive
same,Potency,[7],inactive
same,outcome,[9],inactive
same,Potency,[10],20 µM (active)
CC(=O)[C@H]1CC[C@@H]2[C@]1(C)CC=C1[C@]23C=C[C@]2(C[C@H](O)CC[C@@]12C)[C@H](C(=O)O)[C@@H]3C(=O)O,Potency,[1],> 11.4 µM
same,"activity change, negative = inhibition",[2],-6.74%
same,"activity change, negative = inhibition",[3],13%
same,Potency,[4],> 46 µM
same,Potency,[5],> 9.22 µM
same,Potency,[6],inactive
same,Potency,[7],inactive
O=C(O)c1cc(C(=O)O)cc(N2C(=O)c3ccccc3C2=O)c1,Potency,[1],> 11.4 µM
same,"activity change, negative = inhibition",[2],4.16%
same,"activity, negative = inhibition",[8],-2.79%
same,Potency,[4],> 46 µM
same,Potency,[5],> 9.22 µM
same,Potency,[6],inactive
same,Potency,[7],inactive
O=C(O)[C@@H](O)[C@H](O)C(=O)O,Potency,[1],> 11.4 µM
same,"activity change, negative = inhibition",[2],-6.26%
same,"activity change, negative = inhibition",[3],14.9%
same,Potency,[4],> 46 µM
same,Potency,[5],> 9.22 µM
same,Potency,[6],inactive
same,Potency,[7],inactive
c1ccc(-c2nnn(CCN3CCCCC3)n2)cc1,Potency,[1],> 11.4 µM
same,"activity change, negative = inhibition",[2],10.5%
same,"activity change, negative = inhibition",[3],-5.15%
same,Potency,[4],> 46 µM
same,Potency,[5],> 9.22 µM
same,Potency,[6],inactive
same,Potency,[7],inactive
same,Potency,[11],1.26 µM (active)
same,activation,[12],-4.81%
Nc1ccc(N(S(=O)(=O)c2ccccc2)S(=O)(=O)c2ccccc2)c(Cl)c1,Potency,[1],> 11.4 µM
same,"activity change, negative = inhibition",[2],-27.7%
same,"activity change, negative = inhibition",[3],-14.8%
same,Potency,[4],> 46 µM
same,Potency,[5],> 9.22 µM
same,Potency,[6],inactive
same,Potency,[13],3.16 µM (active)
same,Potency,[14],0.0316 µM (active)
same,Potency,[15],inactive
same,Potency,[11],0.158 µM (active)
O=C(O)c1ccncc1.O=C(O)c1ccncc1.[Cl][Pt]([Cl])([Cl])[Cl],Potency,[1],> 11.4 µM
same,"activity change, negative = inhibition",[2],2.72%
same,"activity change, negative = inhibition",[3],-19.9%
same,Potency,[4],> 46 µM
same,Potency,[5],> 9.22 µM
same,Potency,[6],inactive
same,Potency,[7],inactive
c1ccc(CSCCc2ccncc2)cc1,Potency,[1],> 11.4 µM
same,"activity change, negative = inhibition",[2],-1.16%
same,"activity change, negative = inhibition",[3],-10.1%
same,Potency,[5],> 9.22 µM
same,Potency,[6],inactive
same,Potency,[7],inactive
same,Potency,[13],0.316 µM (active)
same,Potency,[16],1.26 µM (active)
O[C@@H](c1cc(-c2ccccc2)nc2c1ccc1ccccc12)[C@@H]1CCCCN1,Potency,[1],> 11.4 µM
same,"activity change, negative = inhibition",[2],-3.12%
same,"activity, negative = inhibition",[8],9.42%
same,Potency,[4],> 46 µM
same,Potency,[5],> 9.22 µM
same,Potency,[6],inactive
O=C1C2=C(Nc3cc([N+](=O)[O-])ccc3N2)O[C@@H]1c1ccc([C@H]2OC3=C(Nc4ccc([N+](=O)[O-])cc4N3)C2=O)cc1,Potency,[1],> 11.4 µM
same,"activity change, negative = inhibition",[2],-12.2%
same,"activity change, negative = inhibition",[3],4.88%
same,Potency,[4],> 46 µM
same,Potency,[5],> 9.22 µM
same,Potency,[6],inactive
same,Potency,[7],inactive
same,Potency,[15],inactive
O=C(O)[C@H]1CCCC[C@@H]1c1c2ccc(=O)c(O)c-2oc2c(O)c(O)ccc12,Potency,[1],> 11.4 µM
same,"activity change, negative = inhibition",[2],-17.7%
same,"activity change, negative = inhibition",[3],0.0388%
same,Potency,[4],> 46 µM
same,Potency,[5],> 9.22 µM
same,Potency,[7],inactive
O=C(O)C[C@H](Nc1ccccc1)C(=O)O,Potency,[1],> 11.4 µM
same,"activity change, negative = inhibition",[2],0.63%
same,"activity change, negative = inhibition",[3],19.5%
same,Potency,[4],> 46 µM
same,Potency,[5],> 9.22 µM
same,Potency,[6],inactive
same,Potency,[7],inactive
NC(=O)NCCS[C@H]1CCCC[C@@H]1O,Potency,[1],> 11.4 µM
same,"activity change, negative = inhibition",[2],3.84%
same,"activity change, negative = inhibition",[3],3.5%
same,Potency,[4],> 46 µM
same,Potency,[5],> 9.22 µM
same,Potency,[6],inactive
same,Potency,[7],inactive
O=C(O)[C@H](/C=C\c1ccccc1)c1ccccc1,Potency,[1],> 11.4 µM
same,"activity change, negative = inhibition",[2],0.652%
same,"activity change, negative = inhibition",[3],-12%
same,Potency,[4],> 46 µM
same,Potency,[5],> 9.22 µM
same,Potency,[6],inactive
same,Potency,[7],inactive

# Reference: PubChem BioAssay (NCATS)
